Among the data in PubChem BioAssay AID602242 (Southern Research Specialized Biocontainment Screening …, 2012) are outcome values, retold here.

Entries with a potency or affinity are not part of this list. Activity calls are given as the source filed them. No rule for the calls is given here.

The nature of this assay: cell-based, strain KU V3526, counter-screen (AID 602242). To be noted: VEEV strain V3526 infected cells, CPE inhibition; series mostly up to 50 µM.

Consider `O=c1c2cc([N+](=O)[O-])ccc2nc(CN2CCN(c3ccccc3)CC2)n1-c1ccccc1F`, for which the call was inactive.

On to `O=C(Oc1ccc2ccccc2c1Br)N1CCCCCC1`, for which the call was inactive.
